Data taken from PubChem BioAssay AID2546 (National Center for Advancing Translational Sciences (NCATS), 2010).
Out of some 310,000 compounds screened, about 11,000 (3.5%) were called active. Not shown: some 8% with an inconclusive outcome. The call rests on the fitted dose curve; in most records, active means well fitted inhibition curve with a large enough effect; inconclusive means small, poorly fitted or top-dose-only effect, or effect the other way; inactive means flat fitted curve, though single readings scatter. For the sample, actives were picked, then their nearest neighbours and some compounds at random.

Assay: VP16 counterscreen qHTS for inhibitors of ROR gamma transcriptional activity;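 further: Gal4-VP16 expression switched on by copper sulfate through the metallothionein promoter; nearly all actives have a fitted effect of over 50% in size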
Conditions: Drosophila S2 Gal4-VP16 UAS-luciferase, luminescence, 20 h; series mostly up to 53.6 µM; activity, negative = inhibition: at the top concentration
On the % scale 0 is the no-effect control and ±100 the full control effect; potency means the concentration at half of the fitted maximal effect.

SMILES | activity, negative = inhibition | Potency
CCOC(=O)N1CCN(C(=O)COc2ccc(Cl)cc2C)CC1 | 13.7% (inactive) | –
O=C(O)c1ccc(N/N=C/c2ccc3ncccc3c2)cc1 | – | 0.398 µM (active)
COc1ccc(C)cc1N(C(=O)Cn1nnc(-c2ccc(C)o2)n1)C(C(=O)NC1CCCC1)c1ccncc1 (configuration not stated) | 12.3% (inactive) | –
COc1ccc(-n2cc(-c3ccccc3)c3c(=S)nc[nH]c32)cc1 | – | 1.12 µM (active)
Cc1cc(C(=O)Cn2cnc3cc([N+](=O)[O-])ccc3c2=O)c(C)n1CC1CCCO1 (configuration not stated) | 9.33% (inactive) | –
COc1cc(-c2n[nH]c(=S)n2Cc2ccccc2)cc(OC)c1OC | 4.14% (inactive) | –
CCOc1ccc(N(CC)S(=O)(=O)c2cccc3nsnc23)cc1 | 3.67% (inactive) | –
Cc1ccc(S(=O)(=O)NCc2ccc(C(=O)NC3CCC(C)CC3)cc2)cc1 (configuration not stated) | -9.72% (inactive) | –
CSCCC(NS(=O)(=O)c1ccccc1F)C(=O)N1CC=C(c2ccccc2)CC1 (configuration not stated) | -0.385% (inactive) | –
CCN1CCN(c2ccc(NC(=O)c3cnccn3)cc2)CC1 | -0.768% (inactive) | –
CCn1c(C)c(C)c2cc(C(=O)N3CCN(c4cccc(C)c4C)CC3)ccc21 | 1.57% (inactive) | –
COc1cc(/C=N\NC(=O)C2C(=O)NCC2c2ccccc2)cc(OC)c1O (configuration not stated) | -3.59% (inactive) | –
COc1ccc(CNC(=O)/C(C#N)=C/c2cccc(OC)c2OC)cc1 | -3.25% (inactive) | –
S=C(Nc1ccc(Br)cc1)NC1CCN(Cc2ccccc2)CC1 | – | 15.8 µM (active)
O=C(c1cc(COc2ccc(F)c(F)c2)on1)N1CCOCC1 | -16% (inactive) | –
Cc1cc(C)c2c(n1)nn1c(-n3ccnc3)cc(C)nc21 | – | 15.8 µM (active)
Cc1noc(C)c1CCC(=O)N1CCCC(CO)(Cc2ccccc2)C1 (configuration not stated) | -1.97% (inactive) | –
O=C(c1ccco1)N(Cc1nc2ccccc2c(=O)[nH]1)C1CCCC1 | – | 8.91 µM (active)
CCOC(=O)C1(Cc2ccccc2C)CCCN(C(=O)CCc2c(C)noc2C)C1 (configuration not stated) | -7.72% (inactive) | –
COc1ccc(C(=O)Nc2ccccc2C(=O)NCc2ccco2)cc1 | 5.86% (inactive) | –
COc1ccc(C2/C=C\CN(Cc3ccco3)C(C)C(=O)N2Cc2ccc(F)cc2)cc1 (configuration not stated) | -2.15% (inactive) | –
COc1ccc(C2CC(=O)Nc3cc(C)c(C)cc32)c(OC)c1OC (configuration not stated) | 0.0143% (inactive) | –

SMILES | activity, negative = inhibition | Potency
CCOc1ccc2[nH]c(=O)c(CN(CCCO)S(=O)(=O)c3ccc(F)cc3)cc2c1 | 0.404% (inactive) | –
O=C(c1ccc(Oc2ccc(Cl)cc2)c([N+](=O)[O-])c1)N1CCCC1 | -9.29% (inactive) | –
O=C(CCc1nnc(Cc2ccc3c(c2)OCO3)o1)NCCc1ccccc1Cl | 1.16% (inactive) | –
COc1cccc(NC(=S)NCCCN2CCOCC2)c1 | -18% (inactive) | –
O=C(O)c1ccc2c(=O)n3c(nc2c1)/C(=C/c1ccc(OC(F)F)cc1OC(F)F)CC3 | -2.9% (inactive) | –
Oc1ccccc1C1=NN(c2ccccc2)C(c2ccccc2)C1 (configuration not stated) | -26.6% (inactive) | –
O=C(CSc1ccc(-c2ccco2)nn1)Nc1cccc(F)c1 | -2.6% (inactive) | –
CCCc1nn2c(=O)cc(CSCC(=O)Nc3cccc(C)c3)nc2s1 | 0.474% (inactive) | –
CCn1c2ccc(F)cc2c2nnc(SCCN3CCOCC3)nc21 | -1.32% (inactive) | –
CCOc1ccc(-c2nc(N)ncc2-c2ccccc2OC)c(O)c1 | -5.66% (inactive) | –
Cc1ccc(NC(=S)Nc2ncccc2C)c(C)c1 | – | 7.08 µM (active)
Cc1cc(C(=O)NNC(=S)Nc2ccccc2C)cs1 | -21.2% (inactive) | –
Cc1c(CN2CC[C@@H](N3CCN(c4ccccn4)CC3)[C@H](O)C2)[nH]c2ccc(F)cc12 | -0.0686% (inactive) | –
COc1ccccc1C(=O)NC(=S)Nc1ccccc1N1CCCCC1 | – | 10 µM (active)
Clc1cccc(Cl)c1OCCOCCNCc1ccccc1 | -8.4% (inactive) | –
O=c1[nH]cnc2c1c(-c1ccccc1)cn2-c1ccc(F)cc1 | -8.72% (inactive) | –
COc1cc(OC)c(/C=N/NC(=O)c2ccc([N+](=O)[O-])cc2)cc1Br | 10.7% (inactive) | –
CCN(CC(=O)Nc1ccc(Cl)c(S(=O)(=O)N(C)C)c1)Cc1nc2ccccc2c(=O)[nH]1 | 0.788% (inactive) | –
Cc1cc(C)cc(NC(=O)NC2CCCCCCC2)c1 | -0.699% (inactive) | –
CCCOc1ccc(-c2c(C(=O)N/N=C/c3ccco3)nnn2-c2nonc2N)cc1 | – | 15.8 µM (active)
Cc1ccc(C(=O)NCCN2CCOCC2)cc1C | 2.14% (inactive) | –
O=C(COc1ccccc1Cl)N1CCCCCCC1 | -6.99% (inactive) | –

SMILES | activity, negative = inhibition | Potency
CN1CCN(C(=O)C(=O)c2cn(CC(=O)N3CCCC3)c3ccccc23)CC1 | -3.11% (inactive) | –
S=C(Nc1ccc(Cl)cc1Cl)N1CCCC1 | -3.36% (inactive) | –
CC1=NN(C(=O)c2ccccc2Br)C(O)(c2cccnc2)C1 (configuration not stated) | – | 12.6 µM (active)
CN1CCN(C(=O)CCc2nc(-c3ccc(Cl)cc3)no2)CC1 | 20.9% (inactive) | –
Cc1ccc(NS(=O)(=O)c2ccc(C)c(NC(=O)COc3ccc4ccccc4c3)c2)c(C)c1 | -3.61% (inactive) | –
CN(C)c1ccc(-c2nc(NCCN3CCOCC3)c3ccccc3n2)cc1 | -27.7% (inactive) | –
C/C(=N\Nc1nc(Nc2ccccc2)nc(N2CCOCC2)n1)c1cccs1 | -25% (inactive) | –
CCn1ccnc1CN(C)C(=O)c1cc(COc2ccc(Cl)cc2OC)on1 | 6.82% (inactive) | –
COc1ccc(-c2cc(C(F)(F)F)nc(S(C)(=O)=O)n2)cc1OC | – | 5.62 µM (active)
COc1ccc(C(CCN2CCOCC2)c2c(OC)cc(OC)c3c2OC(=O)CC3c2ccc(OC)cc2)cc1 (configuration not stated) | -26.9% (inactive) | –
Cc1ccccc1CNC(=O)CCC(=O)N1Cc2ccccc2Oc2ncccc21 | -6.17% (inactive) | –
CC(=O)Oc1ccc(-c2cccc(C(=O)N3CCCCC3)c2)cc1 | 7.3% (inactive) | –
CCSc1nc2sc3c(c2c(=O)n1-c1ccc(C)cc1)CCN(C)C3 | -1.82% (inactive) | –
CCc1ccc(-c2cc(C)no2)cc1S(=O)(=O)NCCc1ccc(S(N)(=O)=O)cc1 | -22.4% (inactive) | –
COc1cc(NC(=S)NCCSc2ccc(C)cc2)cc(OC)c1 | – | 6.31 µM (active)
O=C(Nc1nnc(C2CC2)s1)c1ccccn1 | – | 4.47 µM (active)
Cc1ccc(OCC(=O)Nc2ccc(N3CCN(C(=O)c4ccco4)CC3)cc2)c(C)c1 | 0.609% (inactive) | –
CCOC(=O)c1c(C)[nH]c(C)c1S(=O)(=O)NCCCc1ccco1 | -3.08% (inactive) | –
CCOc1c(Cl)cc(/C=N/O)cc1OC | 4.4% (inactive) | –
O=C(CSc1ccc(-c2ccc(Br)cc2)nn1)NCC1CCCO1 (configuration not stated) | 3.03% (inactive) | –
CCC(=O)Nc1nc2ccccc2n1Cc1ccccc1C | -4.06% (inactive) | –
COc1ccc(NC(=O)c2cn(-c3ccccc3)nc2SC)cc1 | -0.895% (inactive) | –

SMILES | activity, negative = inhibition | Potency
CC(C)CC(=O)c1c[nH]c(C(=O)NCc2ccccc2)c1 | -0.114% (inactive) | –
CCCc1nnc(NC(=O)CCC(=O)N2CCN(S(=O)(=O)c3ccc(OC)cc3)CC2)s1 | -5.49% (inactive) | –
Oc1cccc(C2c3[nH]c4ccccc4c3CCN2Cc2cnn(-c3ccccc3)c2)c1 (configuration not stated) | -0.197% (inactive) | –
CCCCC(=O)NCc1ccc(F)cc1 | -3.24% (inactive) | –
CCN(CC)c1ccc(C(=O)NNC(=O)CCc2nc3ccccc3c(=O)[nH]2)cc1 | 2.44% (inactive) | –
COc1ccc(N(C(=O)c2cccnc2)S(=O)(=O)c2ccc(OC)c(OC)c2)cc1 | -4.37% (inactive) | –
O=C(Nc1ccccc1-c1nc2ccccc2[nH]c1=O)c1cccs1 | 4.25% (inactive) | –
CS(=O)(=O)c1sc(C(=O)NC(=S)Nc2ccc(OC(F)(F)F)cc2)c2c1C=CCC2 | – | 11.2 µM (active)
CC(C)NS(=O)(=O)c1ccc(OCC(=O)NC2CCCCCC2)cc1 | -4.5% (inactive) | –
CC(=O)c1c(C)[nH]c(C(=O)COC(=O)c2cccc(S(=O)(=O)N(C)c3ccccc3)c2)c1C | – | 5.62 µM (active)
CSc1ncc(Cl)c(C(=O)Nc2cc(C)ccc2C)n1 | 2.76% (inactive) | –
CCS(=O)(=O)N1Cc2ccccc2CC1C(=O)Nc1nc2ccc(F)cc2s1 (configuration not stated) | – | 11.2 µM (active)
O=C1C[C@@H](c2ccc3ccccc3c2)N1S(=O)(=O)c1ccccc1[N+](=O)[O-] | -6.73% (inactive) | –
Cc1nn(CC(=O)NC2CCCCC2)c(=O)c2cccn12 | -0.985% (inactive) | –
S=c1[nH]nc(-c2cc(-c3ccccc3)n[nH]2)n1/N=C/c1c2ccccc2cc2ccccc12 | – | 6.31 µM (active)
Cc1cc(-c2nnc(SCC(=O)Nc3ccc(S(N)(=O)=O)cc3)n2N)n[nH]1 | -11.2% (inactive) | –
Cc1ccc(S(=O)(=O)N2CCOCC2)cc1C(=O)NC(=S)N(Cc1ccccc1)C(C)C | – | 3.98 µM (active)
O=C(CCN1c2ccccc2Sc2ccccc21)Nc1ccccc1 | -5.2% (inactive) | –
O=C(O)C1CC=CCC1C(=O)Nc1ccccc1C(=O)N1CCN(c2ccccc2)CC1 (configuration not stated) | 13.5% (inactive) | –
COCCCNC(=O)Cc1ccc(-n2c(C)nc3cccnc32)cc1 | -6.65% (inactive) | –
Cc1cc(NC(=O)c2ccco2)c(=O)n(Cc2c(F)cccc2Cl)c1 | -2.23% (inactive) | –
O=C(c1cc(C(F)(F)F)cc(C(F)(F)F)c1)N1CCC[C@@]2(CCN(c3ccccn3)C2)C1 | -11.2% (inactive) | –

SMILES | activity, negative = inhibition | Potency
N#Cc1cccc(NC(=O)COC(=O)c2ccccc2C(=O)c2ccc(Cl)c([N+](=O)[O-])c2)c1 | – | 7.08 µM (active)
Cc1occc1C(=O)Nc1nnc(C2CCCCC2)s1 | 1.48% (inactive) | –
Cc1cc(=O)oc2c3c(cc(OCC(=O)NCc4ccccn4)c12)OC(C)(C)CC3 | -3.85% (inactive) | –
CCOC(=O)c1c(NC(=O)c2ccc(S(=O)(=O)N(C)CC3CCCO3)cc2)sc2c1CC(C)(C)NC2(C)C (configuration not stated) | -4.31% (inactive) | –
COc1ccc(-c2cc(C(F)(F)F)nc(SCC(=O)Nc3ccc4c(c3)OCO4)n2)cc1OC | -26.3% (inactive) | –
Cc1ccc(C)c(N2CCN(C(=O)CCCCn3c(=O)[nH]c4ccccc4c3=O)CC2)c1 | -1.55% (inactive) | –
CCC(C)(C)NC(=O)CN(C(=O)CCC(=O)Nc1nccs1)c1ccc2c(c1)OCO2 | 13.8% (inactive) | –
O=C(N/N=C/c1ccc(OCc2ccccc2)cc1)c1ccc(O)cc1 | – | 11.2 µM (active)
COC(=O)c1cccc(C(=O)N2CCC(CCC(=O)NCc3ccc(F)cc3)CC2)c1 | -1.98% (inactive) | –
CC1Sc2ccc(S(=O)(=O)CCC(=O)NCc3ccccc3Cl)cc2NC1=O (configuration not stated) | -3.72% (inactive) | –
CCc1ccc(/C=N/NC(=O)c2nnn(-c3nonc3N)c2CN2CCc3ccccc32)cc1 | -19.6% (inactive) | –
COc1ccc(CCNC(=O)c2cnc(Cl)c(Cl)c2)cc1 | -1.08% (inactive) | –
COc1ccc(CNC(=O)c2c[nH]c3c(OC)cc(OC)cc3c2=O)cc1 | 2.18% (inactive) | –
COc1ccc(Cl)cc1C(=O)NNC(=S)NC1CCCC1 | -20.9% (inactive) | –
O=C(Nc1ccncc1)Nc1ccc(F)cc1 | -1.61% (inactive) | –
Cc1ccc(NC(=S)NCCN2CCOCC2)cc1 | -2.5% (inactive) | –
COc1cc(N=Cc2c(O)c3ccccc3oc2=O)c(OC)cc1Cl | -16% (inactive) | –
Fc1ccccc1/C=C1\CCCC2=C1Nc1ncnn1C2c1ccccc1F (configuration not stated) | – | 3.98 µM (active)
Cc1cccc(CNS(=O)(=O)c2ccc(-c3cnc(C4CC4)o3)cc2)c1 | -17.6% (inactive) | –
